Source: PubChem
Most compounds without a hit are left out; they make up all but 6.8% or so of the library.
T cruzi growth-1 = inhibitors of T. cruzi proliferation. T. cruzi beta-gal in NIH3T3, GalScreen luminescence, 90 h. inhibition, % at 8.34 µM. actives 5.9% (n = 77,000). AID 624255;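 active = mean inhibition above about 93%, with at least 55% of replicates each passing it, limit read from the data, passing the limit was not always enough; inconclusive = only one of those two conditions holds; inactive = neither condition holds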
Pf Dd2 growth = blocks growth of Plasmodium falciparum Dd2 parasites. P. falciparum Dd2 growth, SYBR Green, 72 h; stronger effect = lower value. activity change, % at 10 µM. actives 2.3% (n = 94,000). AID 1159554; in the data active = activity change below about -80%; inconclusive = no clear call, values can overlap the other calls
C diff HTS = C. difficile growth inhibition; Clostridium difficile clinical isolate growth, OD600, 24 h; stronger effect = lower value; growth activity, negative = inhibition, % at 16 µg/mL (by protocol); actives 0.25% (n = 86,000); AID 1259249;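 active = mean growth activity at or below -80% and every replicate also at or below -80%; inconclusive = mean at or below -80% but some replicate above -80%; inactive = mean growth activity above -80%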;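 note: 0% = DMSO wells and -100% = levofloxacin 16 µg/mL wells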
T cruzi growth-2 = blocks T. cruzi growth in NIH3T3 host cells; actives 72% (n = 5,600); AID 651739; T. cruzi beta-gal in NIH3T3, GalScreen luminescence, 90 h; inhibition, % at 8.35 µM; shares compounds with T cruzi growth-1;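 active = mean replicate inhibition above about 95% and at least 55% of replicates individually reaching it, limit read from the data; inconclusive = only one of the two criteria is met; inactive = neither criterion is met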
T cruzi growth-3 = Trypanosoma cruzi proliferation inhibition; shares compounds with T cruzi growth-1; T. cruzi beta-gal in NIH3T3, GalScreen luminescence, 90 h; inhibition, % at 2.09 µM; actives 21% (n = 5,600);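 active = mean inhibition above about 95%, with at least 55% of replicates also reaching it, limit read from the data; inconclusive = meets just one of the two conditions; inactive = meets neither condition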;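 note: plate controls were neutral control median for no effect and positive control median for full effect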
NIH3T3 tox = cytotoxicity in mouse NIH/3T3 fibroblasts; NIH/3T3 viability, CellTiter-Glo ATP luminescence, 90 h; shares compounds with T cruzi growth-1; actives 14% (n = 5,600); cytotoxicity (signal decrease), % at 8.35 µM; AID 651742;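 active = mean signal decrease across replicates above about 35% based on untreated-well scatter, with enough replicates individually passing, limit read from the data; inconclusive = no rule stated though some were filed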;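 note: 0% = median of neutral control wells and 100% = median of positive control wells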
NIH3T3 tox 2 = cytotoxicity in mouse NIH/3T3 fibroblasts. actives 56% (n = 5,600). shares compounds with T cruzi growth-1. inhibition, % at 24.9 µM. NIH/3T3 viability, CellTiter-Glo ATP luminescence, 90 h;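 active = mean loss of cell viability signal at or above a set limit, and enough replicates individually reaching it; inconclusive = meets only the mean limit or only the replicate share; inactive = meets neither condition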;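 note: 0% = median of neutral control wells and 100% = median of positive control wells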
* = called active by the depositor; ? = inconclusive; · = not tested or not shown.

SMILES	T cruzi growth-1	Pf Dd2 growth	C diff HTS	others
COCC(=O)N1CCC2(CC1)CN(Cc1cccc(OC)c1)[C@H](CO)c1c2c2ccc(OC)cc2n1C	·	39	·
CCNC(=O)[C@@H]1[C@@H](CO)[C@@H]2Cn3c(ccc(C4=CCCCC4)c3=O)[C@@H]2N1Cc1ccc2c(c1)OCO2	·	-21	-4
COc1ccc(CN(C)C[C@@H]2OCCCC[C@@H](C)Oc3ccc(NS(=O)(=O)c4ccc(C)cc4)cc3C(=O)N([C@H](C)CO)C[C@H]2C)cc1	·	-61	·
C[C@@H]1CN([C@@H](C)CO)C(=O)c2cccc(NC(=O)Nc3ccccc3)c2O[C@H]1CN(C)Cc1ccc(C(=O)O)cc1	·	-5	-2
CCCN(C)C[C@H]1OCc2cn(nn2)CCCC(=O)N([C@@H](C)CO)C[C@H]1C	0	-18	-2
Cc1noc(C)c1NC(=O)N(C)C[C@H]1OCCCC[C@@H](C)Oc2ccc(NS(=O)(=O)c3ccc(F)cc3)cc2C(=O)N([C@H](C)CO)C[C@@H]1C	-20	-3	-6
C[C@@H]1CN([C@H](C)CO)C(=O)c2cc(C#CC3CCCCC3)cnc2O[C@H]1CN(C)S(=O)(=O)c1ccc(F)cc1	86	-41	2
C[C@@H]1CN([C@H](C)CO)C(=O)Cc2cc(N(C)C)ccc2O[C@H]1CN(C)Cc1ccc(C(=O)O)cc1	22	43	-1
CS(=O)(=O)N1[C@@H]2c3ccc(-c4ccc(F)cc4)c(=O)n3C[C@H]1[C@H](CO)[C@H]2C(=O)N1CCOCC1	-7	·	1
COc1ccc(S(=O)(=O)Nc2ccc3c(c2)C(=O)N([C@H](C)CO)C[C@H](C)[C@H](CN(C)S(=O)(=O)c2ccc(OC)cc2)OCCCC[C@@H](C)O3)cc1	48	-42	-3
OC[C@@H]1[C@H](c2ccc(C3=CCCCC3)cc2)[C@@H]2CN(CCC(F)(F)F)CCCCN12	?	-58	29	T cruzi growth-2=96*;T cruzi growth-3=105*;NIH3T3 tox=70*;NIH3T3 tox 2=106*
C[C@@H]1CN([C@H](C)CO)C(=O)c2cccc(NC(=O)Nc3ccc(C(F)(F)F)cc3)c2O[C@@H]1CN(C)Cc1ccc(Cl)c(Cl)c1	90	-33	·
CN1C(=O)c2cc(NC(=O)Cc3cccs3)ccc2OC[C@H]2O[C@@H](CC(=O)O)CC[C@@H]21	·	-13	-4
C[C@H]1CN([C@@H](C)CO)C(=O)c2cc(C#CC3CC3)cnc2O[C@@H]1CN(C)C(=O)c1ccncc1	15	36	·
Cc1ccc(-c2ccc([C@H]3[C@@H](CO)N4CCCCN(S(=O)(=O)c5ccccc5C)C[C@@H]34)cc2)cc1	92	-28	2
C[C@H](NC(=O)C[C@H]1CC[C@@H]2[C@H](COC[C@@H](O)CN2C(=O)Nc2cccc(Cl)c2)O1)c1ccccc1	32	1	57
C[C@H]1CN([C@@H](C)CO)C(=O)c2cc(NS(=O)(=O)c3cccs3)ccc2O[C@H]1CN(C)Cc1ccc(C(=O)Nc2ccccc2N)cc1	·	-49	5
O=C(C[C@H]1CC[C@H]2[C@@H](COC[C@@H](O)CN2C(=O)Nc2ccc(Cl)cc2)O1)N1CCCCC1	4	4	·
C[C@H](CO)N1C[C@H](C)[C@@H](CN(C)S(=O)(=O)c2ccccc2)Oc2cc(-c3cccc(F)c3)ccc2S1(=O)=O	115*	-28	-1	T cruzi growth-2=101*;T cruzi growth-3=56;NIH3T3 tox=22;NIH3T3 tox 2=29*
COc1ccc(NC(=O)N(C)C[C@@H]2Oc3ncc(C#C[C@H](C)O)cc3C(=O)N([C@H](C)CO)C[C@H]2C)cc1	66	3	3
COCC(=O)NC[C@H]1[C@H](c2ccc(C3=CCCC3)cc2)[C@H](CO)N1C(C)=O	?	12	-7	T cruzi growth-2=-7;T cruzi growth-3=0;NIH3T3 tox=-21;NIH3T3 tox 2=-23
CCC(=O)N1CCCCN2[C@@H](CO)[C@H](c3ccc(-c4cccc(C#N)c4)cc3)[C@@H]2C1	107*	27	-2	T cruzi growth-2=85;T cruzi growth-3=77;NIH3T3 tox=29;NIH3T3 tox 2=61*
OC[C@@H]1[C@@H](c2ccc(/C=C/c3ccccc3)cc2)[C@H]2CN(Cc3cccnc3)CCCCN12	87	-76	5
C[C@@H]1CCCCO[C@@H](CN(C)C(=O)CCC(F)(F)F)[C@@H](C)CN([C@@H](C)CO)C(=O)c2cc(NC(=O)CCC(F)(F)F)ccc2O1	·	5	4
